Records with an inconclusive call do not appear. Calls of active or inactive are those of the source. Unless noted, the call rests on the fitted dose curve; in most records, active means well fitted curve in the direction sought with a large enough effect; inconclusive means small, poorly fitted or top-dose-only effect, or another doubt; inactive means no such curve, though single readings can be large; an effect the other way counts as inactive or inconclusive.
Experiments:
[1] = target: Thioredoxin reductase 1, cytoplasmic (Rattus norvegicus) (UniProt O89049); experiment: qHTS Assay for Substrates of Mammalian Selenoprotein Thioredoxin Reductase 1 (TrxR1) (AID 488772);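 further: series mostly up to about 57 µM; 0% is about no effect; a drop in NADPH fluorescence below the no-compound background marks a TrxR1 substrate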
Method in brief: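 In this dual-purpose format, potential substrates are identified from the first fluorescence read after selenite addition, not from the 8-minute delta. Rat enzyme is preincubated with NADPH and then with compound at ~22 deg C.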

[2] = target: Flap endonuclease 1 (Homo sapiens) (UniProt P39748); experiment: qHTS Validation Assay for the Inhibitors of Human Flap endonuclease 1 (FEN1) (AID 488816); further: on the % scale 0 is the no-effect control and ±100 the full control effect
Method in brief: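 Steps: add FEN1 (10 nM reagent) or buffer only; pin compounds; hold 15 min at room temperature; start with substrate, 50 nM final; read at 0 and 15 min; correct, normalize and fit a four-parameter Hill curve.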

[3] = target: M-phase phosphoprotein 8 (Homo sapiens) (UniProt Q99549); experiment: qHTS Validation Assay for Inhibitors for MPP8 Chromodomain Interactions with Methylated Histone Tails (AID 488949); further: nearly all actives have a fitted effect of over 55% in size; further: potency means the concentration at half of the fitted maximal effect
Method in brief: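 MPP8 (50 nM) was pre-bound to 50 nM biotinylated H3(1-18)K9me3 peptide in PBS pH 7.4 with 0.01% Tween-20. Compounds were then added for 30 min at room temperature, and complex disruption was read by AlphaScreen with streptavidin donor and nickel-chelate acceptor beads.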

[4] = target: Chromobox protein homolog 1 (Homo sapiens) (UniProt P83916); experiment: qHTS Validation Assay for Inhibitors of HP1-beta Chromodomain Interactions with Methylated Histone Tails (AID 488953); further: nearly all actives have a fitted effect of over 50% in size; further: potency means the concentration at half of the fitted maximal effect
Method in brief: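 Compounds pinned into a preassembled complex of HP1-beta and trimethyl-K9 histone H3(1-18) biotin peptide (50 nM each; PBS pH 7.4, 0.01% Tween-20). After 30 min, bead-based AlphaScreen detection followed.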

[5] = target: Methanococcus maripaludis chaperonin (MmCpn) (UniProt Q6LX38); experiment: High-Throughput Screening for Modulators of Cytosolic Chaperonin Activity: MmCpn Primary Screen (AID 488978);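 further: 50 nM MmCpn enzyme hydrolysing 30 µM ATP at 37 °C; 0% is about no effect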
Method in brief: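 MmCpn at 50 nM final was preincubated 5 min at RT with compound. ATP was then added at 30 uM final for 10 min at 37 C. ADP formed was detected by Transcreener HTRF (665/590 nm).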

[6] = target: Transient receptor potential cation channel subfamily V member 1 (Homo sapiens) (UniProt Q8NER1); experiment: HTS Assay for Compounds that Act as Enhancers of the Vanilloid Receptor 1 (AID 488979); further: 0% is about no effect
Method in brief: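 TRPV1-expressing cells loaded with Fluo-8 calcium dye; compounds added and calcium influx read kinetically for 3 min (agonist phase), then capsaicin at EC20 added and read 2 min more for enhancement. Fluorescence ex 480/em 520 nm.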

[7] = target: Thyrotropin receptor (Homo sapiens) (UniProt P16473); experiment: qHTS Assay for Antagonists of the Thyroid Stimulating Hormone Receptor (AID 488980); further: series mostly up to about 58 µM; 0% is about no effect
Method in brief: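 TSHR-transfected HEK293 cells (2000/well) in HEPES-buffered HBSS with 70 uM RO 20-1724 were stimulated with 4 nM TSH (EC80, final) in the presence of compound. cAMP was measured by HTRF competition after lysis and 30 min at RT.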

[8] = target: D(1A) dopamine receptor (Homo sapiens) (UniProt P21728); experiment: HTS Assay for Allosteric Agonists of the Human D1 Dopamine Receptor: Primary Screen for Agonists (AID 488981); further: potency means the concentration at half of the fitted maximal effect; on activation: 0% is about no effect
Method in brief: (§1)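 Tetracycline-induced HEK293 T-REx cells force-coupled to calcium signalling were incubated overnight at 30 C and dye-loaded at room temperature. Calcium flux over 180 s after compound addition flagged agonists; a further 180 s read after EC20 dopamine flagged potentiators.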

[9] = target: D(1A) dopamine receptor (Homo sapiens) (UniProt P21728); experiment: HTS Assay for Allosteric Agonists of the Human D1 Dopamine Receptor: Primary Screen for Potentiators (AID 488982); further: 0% is about no effect
Method in brief: as §1

[10] = Validation screen for small molecules that induce genotoxicity in human embryonic kidney (HEK293T) cells expressing luciferase-tagged ELG1 (AID 493106); further: 0% is about no effect
Method in brief: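 In this validation screen, increased ELG1-luciferase signal flags compounds causing genetic stress. HEK293T reporter cells are treated 16 hr (37 °C, 5% CO2), developed with ONE-Glo for 30 min at room temperature, and imaged on a CCD-based reader.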

[11] = target: ATPase family AAA domain-containing protein 5 (Homo sapiens) (UniProt Q96QE3); experiment: Validation screen for small molecules that inhibit ELG1-dependent DNA repair in human embryonic kidney (HEK293T) cells expressing luciferase-tagged ELG1 (AID 493107);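 further: cells co-treated with the DNA-damaging agent 5-fluorouridine alongside compound; series mostly up to about 46 µM; on the % scale 0 is the no-effect control and ±100 the full control effect; inhibitors lower the ELG1-luciferase luminescence signal; nearly all actives have a fitted effect of over 70% in size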
Method in brief: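 Compounds reducing 5-fluorouridine-driven ELG1-luciferase signal in HEK293T cells were scored; exposure lasted 16 hr at 37 °C with luminescence detected via ONE-Glo.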

[12] = target: Thyrotropin-releasing hormone receptor (Homo sapiens) (UniProt P34981); experiment: qHTS for Small Molecule Agonists and Allosteric Enhancers of Human TRH Receptor: Validation Screen for Agonists (AID 493127;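 active means calcium activation more than 3 SD above the typical response in the agonist read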;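 further: intracellular calcium rise by fluo-8 fluorescence before TRH EC20 addition; 0% is about no effect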); conditions: TRH receptor agonist cell assay; at 2 µM; active compounds read high
Method in brief: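 Kinetic fluorescence assay of agonist-induced calcium release: overnight-plated TRHR cells, room-temperature fluo-8 loading, baseline then compound addition with per-second reads.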

[13] = qHTS for Inhibitors of Cell Surface uPA Generation: Validation Assay (AID 493164);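 further: RAW 264.7 macrophage cells exposed to compound for 18 h; 0% is about no effect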
Method in brief: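 Compounds are titrated over seven points (2.45 nM–38.3 uM final) onto pre-plated RAW 264.7 cells and incubated for 18 h. Retained intracellular ATP, measured with ATP-Lite, indicates blocked lethal factor entry.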

[14] = target: Galactokinase (Homo sapiens) (UniProt P51570); experiment: qHTS Validation Assay for Inhibitors of Human Galactokinase (GALK) (AID 493189); further: 0% is about no effect
Method in brief: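 GALK (5 nM) with 35 uM ATP and 100 uM galactose in HEPES pH 8.0 with MgCl2, NaCl, DTT and BSA. Reaction ran 1 h at room temperature. Residual ATP read by Kinase-Glo Plus luminescence.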

[15] = Validation screen for small molecules that induce DNA re-replication in SW480 colon adenocarcinoma cells (AID 504364); further: 0% is about no effect
Method in brief: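 Hoechst-stained SW480 nuclei, imaged at 405 nm excitation after 48 hr compound exposure, were counted for elevated DNA content as the re-replication signal.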

[16] = target: Peptidyl-prolyl cis-trans isomerase NIMA-interacting 1 (Homo sapiens) (UniProt Q13526); experiment: qHTS Validation Assay to Find Inhibitors of Pin1 (AID 504536; active means well fitted inhibition curve with a large enough effect in the polarisation, with a control signal flat, not every such curve was filed as active; the % refers to the polarisation;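 further: 0% = full Pin1 enzyme wells and -100% = no-enzyme wells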)
Method in brief: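 Fluorescence polarization competition: compounds (titration) displace HiFluor-488-labeled Pin1-1b peptide from Pin1 (0.3 uM final) in pH 7.5 HEPES buffer with DTT, 10 min at room temperature; %Activity normalized to no-enzyme wells, curves fitted.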

[17] = target: phosphoglycerate mutase (Leishmania major) (UniProt Q4Q090); experiment: qHTS Validation Assay to Find Inhibitors of Phosphoglycerate Mutase (AID 504548);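 further: end-point luminescence from Kinase-GloPlus after the PGAM reaction; series mostly up to about 58 µM; on the % scale 0 is the no-effect control and ±100 the full control effect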
Method in brief: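 L. major PGAM (1.25nM final) was added to substrate buffer and pinned compound, incubated 45 minutes at room temperature, then Kinase-GloPlus added; luminescence read after 10 minutes. Buffer: 100 mM TEA pH 7.6, 5 mM MgCl2, 0.01% Tween-20.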

[18] = target: ATP-dependent 6-phosphofructokinase (Trypanosoma brucei brucei) (UniProt O15648); experiment: qHTS Assay to Find Inhibitors of T. brucei phosphofructokinase: hit validation (AID 492961);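 further: luminescence reports ADP formed as PFK phosphorylates fructose-6-phosphate with ATP; series mostly up to about 51 µM; on the % scale 0 is the no-effect control and ±100 the full control effect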
Method in brief: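 Percent activity derived from corrected luminescence, normalized between 0x and 1x enzyme controls, then fitted to concentration-response curves. Conditions: 1.25 nM PFK, 0.1 mM ATP, 0.5 mM F6P, 45 min RT.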

[19] = target: D(1A) dopamine receptor (Homo sapiens) (UniProt P21728); experiment: HTS Assay for Allosteric Agonists of the Human D1 Dopamine Receptor: Primary Screen for Antagonists (AID 488983);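 further: calcium flux response to an EC80 dopamine challenge measured with no-wash dye; on the % scale 0 is the no-effect control and ±100 the full control effect; nearly all actives have a fitted effect of over 65% in size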
Method in brief: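 In this primary screen, compounds are applied to calcium-dye-loaded HEK293 T-REx cells with force-coupled D1 expression induced overnight at 30 C. An EC80 of dopamine follows the 180 s compound phase, and calcium is monitored for a further 180 s.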

Chain of Methanococcus maripaludis chaperonin (MmCpn) (Q6LX38 1-543): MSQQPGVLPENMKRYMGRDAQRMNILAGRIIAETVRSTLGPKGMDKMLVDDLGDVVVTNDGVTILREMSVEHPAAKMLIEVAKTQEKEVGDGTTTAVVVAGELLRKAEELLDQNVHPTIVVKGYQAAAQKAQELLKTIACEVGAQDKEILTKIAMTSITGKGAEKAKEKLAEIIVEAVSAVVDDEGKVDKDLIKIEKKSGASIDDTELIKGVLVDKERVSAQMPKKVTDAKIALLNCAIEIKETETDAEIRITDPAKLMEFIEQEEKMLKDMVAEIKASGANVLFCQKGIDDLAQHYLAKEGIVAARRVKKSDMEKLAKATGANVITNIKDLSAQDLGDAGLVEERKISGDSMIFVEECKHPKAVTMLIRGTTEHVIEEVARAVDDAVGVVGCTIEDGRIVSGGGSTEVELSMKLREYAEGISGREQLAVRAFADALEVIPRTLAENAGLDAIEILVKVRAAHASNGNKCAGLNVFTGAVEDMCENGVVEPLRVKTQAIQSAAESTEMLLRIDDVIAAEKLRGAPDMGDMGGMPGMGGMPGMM
Chain of M-phase phosphoprotein 8 (Homo sapiens) (Q99549 whole entry, looked up): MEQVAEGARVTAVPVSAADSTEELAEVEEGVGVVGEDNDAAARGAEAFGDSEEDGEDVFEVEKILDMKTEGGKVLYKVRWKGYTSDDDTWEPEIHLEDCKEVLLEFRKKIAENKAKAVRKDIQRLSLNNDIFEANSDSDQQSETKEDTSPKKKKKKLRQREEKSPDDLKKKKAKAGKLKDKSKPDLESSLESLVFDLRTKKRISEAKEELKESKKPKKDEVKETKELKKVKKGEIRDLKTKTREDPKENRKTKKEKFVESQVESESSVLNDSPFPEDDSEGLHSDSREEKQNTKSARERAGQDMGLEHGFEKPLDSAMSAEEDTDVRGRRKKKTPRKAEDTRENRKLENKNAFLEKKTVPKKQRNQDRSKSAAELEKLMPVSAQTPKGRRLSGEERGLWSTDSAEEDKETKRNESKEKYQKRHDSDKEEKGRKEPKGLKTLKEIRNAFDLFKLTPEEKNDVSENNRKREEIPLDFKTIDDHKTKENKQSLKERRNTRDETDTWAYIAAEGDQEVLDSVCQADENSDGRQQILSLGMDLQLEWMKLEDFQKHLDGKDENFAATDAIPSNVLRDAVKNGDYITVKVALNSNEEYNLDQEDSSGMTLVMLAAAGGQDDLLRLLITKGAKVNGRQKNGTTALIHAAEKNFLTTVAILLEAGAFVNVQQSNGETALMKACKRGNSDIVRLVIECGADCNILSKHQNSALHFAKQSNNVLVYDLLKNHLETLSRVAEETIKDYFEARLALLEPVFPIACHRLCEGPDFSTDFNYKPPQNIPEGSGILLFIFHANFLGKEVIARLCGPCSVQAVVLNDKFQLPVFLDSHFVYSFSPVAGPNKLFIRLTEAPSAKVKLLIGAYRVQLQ
Chain of Flap endonuclease 1 (Homo sapiens) (P39748 whole entry, looked up): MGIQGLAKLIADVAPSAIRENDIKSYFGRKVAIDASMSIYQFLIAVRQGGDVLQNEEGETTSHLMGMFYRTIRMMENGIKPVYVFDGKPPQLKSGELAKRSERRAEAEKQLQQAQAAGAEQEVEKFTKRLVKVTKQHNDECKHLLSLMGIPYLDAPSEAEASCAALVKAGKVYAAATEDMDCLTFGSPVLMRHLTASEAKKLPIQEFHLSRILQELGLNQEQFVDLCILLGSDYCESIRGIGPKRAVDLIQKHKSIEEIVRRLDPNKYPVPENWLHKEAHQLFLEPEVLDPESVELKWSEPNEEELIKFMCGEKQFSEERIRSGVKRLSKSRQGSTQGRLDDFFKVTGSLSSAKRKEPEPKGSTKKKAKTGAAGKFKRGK
Chain of Transient receptor potential cation channel subfamily V member 1 (Homo sapiens) (Q8NER1 whole entry, looked up): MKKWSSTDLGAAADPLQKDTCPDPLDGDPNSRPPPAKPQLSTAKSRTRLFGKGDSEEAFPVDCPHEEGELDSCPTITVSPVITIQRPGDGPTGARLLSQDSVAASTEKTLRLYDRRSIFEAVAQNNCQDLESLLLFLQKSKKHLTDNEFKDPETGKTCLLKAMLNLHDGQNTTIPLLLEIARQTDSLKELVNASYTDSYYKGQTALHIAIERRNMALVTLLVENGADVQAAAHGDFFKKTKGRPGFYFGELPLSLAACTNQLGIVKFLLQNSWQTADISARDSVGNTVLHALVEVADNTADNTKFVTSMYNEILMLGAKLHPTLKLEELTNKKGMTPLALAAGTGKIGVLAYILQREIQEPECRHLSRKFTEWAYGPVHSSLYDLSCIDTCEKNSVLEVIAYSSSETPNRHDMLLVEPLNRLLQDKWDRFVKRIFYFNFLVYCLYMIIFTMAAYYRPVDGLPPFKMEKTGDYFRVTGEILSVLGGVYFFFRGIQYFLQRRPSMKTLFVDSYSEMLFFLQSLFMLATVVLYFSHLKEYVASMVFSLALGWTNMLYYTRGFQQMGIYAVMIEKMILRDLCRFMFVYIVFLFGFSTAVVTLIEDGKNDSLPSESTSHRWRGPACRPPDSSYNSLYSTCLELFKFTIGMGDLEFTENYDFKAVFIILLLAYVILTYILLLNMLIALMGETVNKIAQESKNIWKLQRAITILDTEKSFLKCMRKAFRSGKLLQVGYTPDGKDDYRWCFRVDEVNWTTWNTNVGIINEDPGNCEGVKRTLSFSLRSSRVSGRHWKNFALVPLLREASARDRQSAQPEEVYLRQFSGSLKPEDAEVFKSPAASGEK
Chain of ATPase family AAA domain-containing protein 5 (Homo sapiens) (Q96QE3 whole entry, looked up, the tested form may be a part): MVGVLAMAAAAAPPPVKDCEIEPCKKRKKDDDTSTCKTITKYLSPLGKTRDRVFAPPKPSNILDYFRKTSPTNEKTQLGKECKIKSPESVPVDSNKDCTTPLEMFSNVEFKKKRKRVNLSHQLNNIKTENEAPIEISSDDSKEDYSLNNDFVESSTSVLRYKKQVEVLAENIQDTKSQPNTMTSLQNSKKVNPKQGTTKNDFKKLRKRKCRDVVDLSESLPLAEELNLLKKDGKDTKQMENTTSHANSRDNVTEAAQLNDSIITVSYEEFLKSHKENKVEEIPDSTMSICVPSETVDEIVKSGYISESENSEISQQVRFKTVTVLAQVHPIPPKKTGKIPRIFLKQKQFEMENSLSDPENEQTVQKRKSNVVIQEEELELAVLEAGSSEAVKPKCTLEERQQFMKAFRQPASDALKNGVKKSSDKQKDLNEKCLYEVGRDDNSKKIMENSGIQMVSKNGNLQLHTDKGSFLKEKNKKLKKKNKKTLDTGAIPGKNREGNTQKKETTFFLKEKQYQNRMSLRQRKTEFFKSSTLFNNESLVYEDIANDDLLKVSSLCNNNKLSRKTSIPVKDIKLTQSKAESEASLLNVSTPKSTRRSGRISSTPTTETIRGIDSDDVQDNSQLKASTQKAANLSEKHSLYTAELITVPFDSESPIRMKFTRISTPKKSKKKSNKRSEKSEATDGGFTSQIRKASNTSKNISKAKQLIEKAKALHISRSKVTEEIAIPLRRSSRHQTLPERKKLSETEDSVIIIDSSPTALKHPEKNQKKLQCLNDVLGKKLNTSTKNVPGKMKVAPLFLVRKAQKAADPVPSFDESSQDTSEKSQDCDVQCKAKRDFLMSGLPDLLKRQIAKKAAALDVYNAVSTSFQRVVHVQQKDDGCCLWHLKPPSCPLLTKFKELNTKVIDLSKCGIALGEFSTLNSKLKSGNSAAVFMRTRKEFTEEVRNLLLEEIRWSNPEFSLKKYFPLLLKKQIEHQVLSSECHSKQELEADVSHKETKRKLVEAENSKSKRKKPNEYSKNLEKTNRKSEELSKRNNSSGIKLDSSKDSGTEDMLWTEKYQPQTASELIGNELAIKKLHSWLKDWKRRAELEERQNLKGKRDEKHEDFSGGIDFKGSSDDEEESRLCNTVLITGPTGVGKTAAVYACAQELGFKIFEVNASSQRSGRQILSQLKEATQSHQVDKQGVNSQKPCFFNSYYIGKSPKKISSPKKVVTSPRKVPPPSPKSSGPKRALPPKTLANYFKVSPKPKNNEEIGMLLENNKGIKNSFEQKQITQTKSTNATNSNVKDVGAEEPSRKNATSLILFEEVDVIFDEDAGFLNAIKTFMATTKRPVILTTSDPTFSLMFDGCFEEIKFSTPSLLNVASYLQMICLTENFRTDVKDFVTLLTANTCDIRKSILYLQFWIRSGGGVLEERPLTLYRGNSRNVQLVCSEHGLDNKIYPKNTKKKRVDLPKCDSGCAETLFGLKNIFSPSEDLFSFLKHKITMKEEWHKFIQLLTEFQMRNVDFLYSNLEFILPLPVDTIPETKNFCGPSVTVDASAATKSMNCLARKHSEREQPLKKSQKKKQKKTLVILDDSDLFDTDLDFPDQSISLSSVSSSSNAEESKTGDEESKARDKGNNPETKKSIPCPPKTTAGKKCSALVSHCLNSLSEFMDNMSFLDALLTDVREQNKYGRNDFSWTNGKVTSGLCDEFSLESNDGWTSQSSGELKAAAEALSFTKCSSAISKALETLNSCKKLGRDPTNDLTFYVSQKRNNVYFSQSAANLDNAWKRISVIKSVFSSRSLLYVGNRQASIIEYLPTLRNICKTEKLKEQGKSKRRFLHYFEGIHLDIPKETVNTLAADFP
Chain of Peptidyl-prolyl cis-trans isomerase NIMA-interacting 1 (Homo sapiens) (Q13526 whole entry, looked up): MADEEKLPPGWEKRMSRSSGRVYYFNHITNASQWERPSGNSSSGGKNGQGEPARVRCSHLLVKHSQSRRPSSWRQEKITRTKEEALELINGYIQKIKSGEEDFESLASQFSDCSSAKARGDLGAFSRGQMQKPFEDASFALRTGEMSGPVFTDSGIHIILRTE
Chain of Chromobox protein homolog 1 (Homo sapiens) (P83916 whole entry, looked up): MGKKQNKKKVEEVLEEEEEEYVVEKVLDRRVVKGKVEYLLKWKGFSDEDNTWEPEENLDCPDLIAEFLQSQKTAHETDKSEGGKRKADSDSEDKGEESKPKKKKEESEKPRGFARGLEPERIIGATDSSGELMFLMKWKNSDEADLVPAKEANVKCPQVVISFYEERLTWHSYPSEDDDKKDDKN

CC(C)c1cccc(C(C)C)c1O
inactive: outcome [1] | outcome [2] | Potency [3] | Potency [4] | outcome [5] | outcome [6] | outcome [7] | Potency [8] | outcome [9] | outcome [10] | outcome [11] | activation [12] -6.88% | outcome [13] | outcome [14] | outcome [15] | outcome [16] | outcome [17]

CC[N+](CC)(CC)CCOc1cccc(OCC[N+](CC)(CC)CC)c1OCC[N+](CC)(CC)CC
active: Potency [3] 13.4 µM

Nc1nc(N)nc(NC2CC2)n1
inactive: outcome [18]

CN1C(=O)COc2c(C(=O)NC3CN4CCC3CC4)cc(Cl)cc21 (centres undefined)
inactive: outcome [18]

CC(NC(C)(C)C)C(=O)c1cccc(Cl)c1 (centres undefined)
inactive: outcome [1] | outcome [2] | Potency [3] | Potency [4] | outcome [5] | outcome [6] | Potency [8] | outcome [19] | outcome [10] | outcome [11] | activation [12] -0.188% | outcome [13] | outcome [14] | outcome [15] | outcome [16] | outcome [17]

CCC1(c2ccc(N)cc2)CCC(=O)NC1=O (centres undefined)
inactive: outcome [1] | Potency [3] | Potency [4] | outcome [5] | outcome [6] | Potency [8] | outcome [9] | outcome [19] | outcome [10] | outcome [11] | activation [12] 1.56% | outcome [13] | outcome [14] | outcome [15] | outcome [17]

COc1ccc2c(c1)C13CCCC[C@@H]1C(C2)N(C)CC3 (some centres undefined)
inactive: outcome [18]

c1ccc2c(c1)sc1ccccc12
inactive: outcome [18]

CC(C)(C)NCC(O)c1ccccc1Cl (centres undefined)
inactive: outcome [1] | outcome [2] | Potency [3] | Potency [4] | outcome [5] | outcome [6] | outcome [7] | Potency [8] | outcome [9] | outcome [19] | outcome [18] | outcome [10] | outcome [11] | activation [12] 0.312% | outcome [13] | outcome [14] | outcome [15] | outcome [16] | outcome [17]

O=C(CCCN1CCC2(CC1)C(=O)NCN2c1ccccc1)c1ccc(F)cc1
active: Potency [8] 12.6 µM
inactive: outcome [1] | outcome [2] | Potency [3] | outcome [5] | outcome [7] | outcome [9] | outcome [10] | outcome [13] | outcome [14] | outcome [15] | outcome [16] | outcome [17]

CC(=O)N1CCN(c2ccc(OC[C@H]3CO[C@](Cn4ccnc4)(c4ccc(Cl)cc4Cl)O3)cc2)CC1
inactive: outcome [2] | outcome [10]
active: Potency [3] 39.8 µM | Potency [4] 39.8 µM

Source: PubChem BioAssay (NCATS)
